# PTAP TSG101 blk: qHTS Assay for Iinhibitors of HIV-1 Budding by Blocking the Interaction of PTAP/TSG101; Tumor susceptibility gene 101 protein (Homo sapiens), Q99816; Fluorescence polarization, FITC-PTAP peptide / Tsg101 binding; Potency, µM (highest dose often 115 µM), for inactives: at the top dose activity change, negative = inhibition, most hits filed as inhibitors; 340,000 tested, under 10 active; active = well fitted inhibition curve with a large enough effect in the main read-out, with a control signal flat, not every such curve was filed as active; inconclusive = small, poorly fitted or top-dose-only effect, or effect the other way, or a change in a side signal; inactive = no such curve, though single readings can be large or run the other way; note: potency is the fitted concentration of half-maximal effect; % of control where 0% means no effect
#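 Tsg101 binding domain (10 uM final) was mixed with compound and a FITC-labeled PTAP peptide (50 nM final) in HEPES pH 7.5 buffer with NaCl, Tween 20, EDTA and TCEP; fluorescence polarization was read after 20 min at r.t.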
# PLK1 PBD inh: qHTS for Inhibitors of PLK1-PDB (polo-like kinase 1 - polo-box domain): Primary Screen. Plk1 PBD binding of FITC phosphopeptide, fluorescence polarization. Potency, µM, for inactives: max response, negative = inhibition, usual class: inhibitors. 2.8% of 360,000 active. AID 720504, 2013; note: potency is the fitted concentration of half-maximal effect; series mostly up to about 57 µM; % is set by controls: 0 for no effect and ±100 for the full control effect; nearly all actives have a fitted effect of over 65% in size
# TSHR antag: Antagonists of the Thyroid Stimulating Hormone Receptor: HTS campaign. activity change, negative = inhibition, % at 11.5 µM. Thyrotropin receptor (Homo sapiens), P16473. 0.2% of 330,000 active. TSHR-expressing cells, TSH-stimulated cAMP HTRF, 2 h; hits give low values;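 active = activity change below a set negative limit, meaning inhibition stronger than a set level, cut at about -70% in these data; inconclusive = activity change between two set negative limits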; note: % is set by controls: 0 for no effect and ±100 for the full control effect
# Target sequence (P16473 whole entry, looked up): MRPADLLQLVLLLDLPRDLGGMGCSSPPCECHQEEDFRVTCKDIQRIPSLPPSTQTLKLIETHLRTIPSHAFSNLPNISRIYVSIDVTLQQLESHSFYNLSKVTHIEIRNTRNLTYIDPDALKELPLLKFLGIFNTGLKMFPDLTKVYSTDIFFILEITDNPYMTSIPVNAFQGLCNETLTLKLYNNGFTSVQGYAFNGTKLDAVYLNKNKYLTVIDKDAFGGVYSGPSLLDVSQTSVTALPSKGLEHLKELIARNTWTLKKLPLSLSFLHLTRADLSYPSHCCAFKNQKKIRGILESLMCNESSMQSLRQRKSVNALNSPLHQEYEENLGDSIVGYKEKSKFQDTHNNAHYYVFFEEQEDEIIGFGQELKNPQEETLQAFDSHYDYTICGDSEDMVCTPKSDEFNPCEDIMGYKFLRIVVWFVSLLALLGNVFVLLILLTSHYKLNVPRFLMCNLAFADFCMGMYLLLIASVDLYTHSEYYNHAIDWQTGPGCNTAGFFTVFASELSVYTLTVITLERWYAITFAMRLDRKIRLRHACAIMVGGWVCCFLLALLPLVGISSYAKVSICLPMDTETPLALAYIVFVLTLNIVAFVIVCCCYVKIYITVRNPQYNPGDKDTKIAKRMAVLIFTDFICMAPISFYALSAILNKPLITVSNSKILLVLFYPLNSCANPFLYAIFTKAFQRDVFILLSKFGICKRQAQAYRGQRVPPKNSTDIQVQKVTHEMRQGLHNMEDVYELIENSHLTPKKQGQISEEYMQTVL
#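 Antagonism was scored as loss of TSH-driven cAMP in TSHR cells, stimulated with 4nM TSH (EC80) for 2 hours at 37 deg C and detected by homogeneous HTRF competition immunoassay.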
# uPA generation: qHTS for Inhibitors of Cell Surface uPA Generation; cell surface uPA generation assay, qHTS; Potency, µM (top dose mostly 38.3 µM), for the others: top-dose activity change, negative = inhibition, hits mostly inhibitors; 0.31% of 330,000 active; AID 540303, 2011; active = well fitted inhibition curve with a large enough effect; inconclusive = small, poorly fitted or top-dose-only effect; inactive = no such curve, though single readings can be large or run the other way; tested in mouse RAW 264.7 cells; note: potency is the fitted concentration of half-maximal effect; % is set by controls: 0 for no effect and ±100 for the full control effect; nearly all actives have a fitted effect of over 55% in size
# VDR inh: Inhibitors of the vitamin D receptor (VDR): qHTS | Vitamin D3 receptor (Homo sapiens), P11473 | VDR-SRC2-3 peptide fluorescence polarization, 2 h | Potency, µM, for inactives: max response, negative = inhibition, usual class: inhibitors | 0.93% of 400,000 active; note: potency is the fitted concentration of half-maximal effect; % is set by controls: 0 for no effect and ±100 for the full control effect
#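 Reagent solutions, kept cold and dark, are dispensed first; compounds are then pinned in at 23 nl, plates briefly spun, and incubated 2 h at ambient temperature. Inhibition of VDR–SRC2-3 peptide binding is read by fluorescence polarization.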
# * hit, by the source's call; ? = inconclusive; . = no result shown; ! = a repeat was not active. Only some compounds are listed: those with a hit (about 3.1% of all), similar ones and a draw of the others. Unless noted, calls come from the whole dose curve; as a rule, active = well fitted curve in the direction sought with a large enough effect; inconclusive = small, poorly fitted or top-dose-only effect, or another doubt; inactive = no such curve, though single readings can be large; an effect the other way counts as inactive or inconclusive.
SMILES,PTAP TSG101 blk,PLK1 PBD inh,TSHR antag,uPA generation,VDR inh
COc1ccccc1NC(=O)c1ccc(NC(=O)COC(=O)C2(C)CC2(Cl)Cl)cc1 (stereo not drawn),0%,21µM*,18,-8%,-14%
Cn1c(NCCN(CCO)CCCc2ccc([N+](=O)[O-])cc2)cc(=O)n(C)c1=O,4%,-4%,.,1%,50µM*!
COc1cc(/C=N/NC(=O)c2cc3c(ccc4ccccc43)o2)cc(OC)c1O,.,.,15,.,.
COc1ccc(-c2nc(-c3ccccc3)ncc2S(C)(=O)=O)cc1,-1%,27µM*,-10,4%,?
CCOC(=O)C1CCCN(C(=O)CCNS(=O)(=O)c2ccc3c(c2)CCC(=O)N3)C1 (stereo not drawn),-3%,17µM*,4,0%,?
COc1ccc(CCNC(=O)c2cc(Sc3cccc(Cl)c3)nc3ccccc23)cc1OC,.,.,.,.,3%
FC(F)(F)c1ccccc1-c1nccc(-n2ccnc2)n1,.,.,.,.,45µM*
CC(=O)c1ccccc1OC(=O)COc1ccc(Cl)cc1C,-2%,21µM*,2,1%,?
Cc1ccc(-n2c(=O)[nH]c3sc4c(c3c2=O)CCCC4)cc1,.,.,.,.,-17%
Cn1ncc(C#N)c1NC(=O)C1CC(c2ccccc2Cl)=NO1 (stereo not drawn),1%,30µM*,11,3%,-22%
CNC(=O)CCCCCNS(=O)(=O)c1ccc(C)cc1,1%,19µM*,2,0%,-9%
Cc1ccccc1-n1ncc2c1CC(C)(C)CC2NC(=O)c1ccncc1 (stereo not drawn),0%,1%,2,0%,0%
CC(=O)N1/C(=C/c2ccc(N(C)C)cc2)C(=O)c2ccccc21,2%,-9%,14,-15%,32µM*
CCN(CC(=O)Nc1ccc(NC(C)=O)cc1)C(=O)c1cccc2ccccc12,-1%,4%,5,-23%,8%
Cc1nn(C)cc1/C=N/NC(=S)Nc1ccccc1,0%,12µM*,-3,5%,89µM*
C/C(N)=C(/C#N)C(=O)COC(=O)c1cccc(C)c1O,-2%,3%,1,10%,2%
Cn1sccc1=O,-2%,15µM*,3,-18%,16µM*
CC(=O)c1ccc(N2CCN(c3ccc(C(N)=O)cc3[N+](=O)[O-])CC2)cc1,0%,-4%,-14,0%,-4%
COc1ccc(-n2nc(C(=O)NCCCN3CCOCC3)c3ccccc3c2=O)c(OC)c1,-5%,21µM*,-6,2%,?
COc1ccc2c(CNCc3cccs3)c(C(=O)O)n(Cc3ccc(F)cc3Cl)c2c1,.,.,.,.,-3%
COc1ccc(OC)c(NC(=O)Cn2cnc3ccc(S(=O)(=O)N4CCC(C)CC4)cc3c2=O)c1,.,.,.,.,21%
CCCc1noc(-c2ccc(N3CCCCC3)c([N+](=O)[O-])c2)n1,.,.,.,.,9%
CCOC(=O)C1CCCN(C(=O)c2ccc3c(c2)N(Cc2cccc(Cl)c2)C(=O)c2ccccc2S3(=O)=O)C1 (stereo not drawn),.,.,.,.,-2%
O=C1CCC/C(=N/Nc2ccc(Cl)cc2)C1,-5%,30µM*,-22,-17%,?
CC(C)c1cc(C(=O)N/N=C/c2ccco2)n[nH]1,1%,7.5µM*,8,-6%,-16%
SMILES,PTAP TSG101 blk,PLK1 PBD inh,TSHR antag,uPA generation,VDR inh
c1coc(-c2cc(C3CCNCC3)[nH]n2)c1,0%,-11%,6,-3%,-12%
Fc1ccccc1NC(=S)Nn1cnnc1,-1%,6.7µM*,-33,5%,?
COC(=O)COc1ccc(NS(=O)(=O)c2cccc([N+](=O)[O-])c2)cc1,-1%,24µM*,-19,0%,-4%
CCOC(=O)N1CCN(C(=O)CCc2ccccc2)CC1,-7%,8%,-128*,9%,3%
Cc1c(N=C2C=CC(=O)c3ccccc32)c(=O)n(-c2ccccc2)n1C,-2%,19µM*,-19,-4%,?
O=C(NCCCn1ccnc1)/C(=C/c1ccccc1)NC(=O)c1ccccc1,-2%,24µM*,24,2%,-2%
NC(=O)N/N=C/c1c(F)cccc1F,-5%,-7%,18,-6%,-15%
COc1cc(/C=C2\SC(c3ccccc3)=NC2=O)cc(Cl)c1O,-3%,11µM*,-3,3%,?
CCN(CC)C(=O)c1sc2c(c1C)c(=O)n(-c1ccc(C)c(C)c1)c(=O)n2Cc1cc(=O)n2c(C)cccc2n1,.,.,.,.,9%
CC(C)CCCC(C)N (stereo not drawn),.,.,.,.,8%
Cc1cccc2c3c([nH]c12)CCNC3,-6%,24µM*,-4,4%,?
CCCOc1cccc(-c2cc(C(=O)NN)c3ccccc3n2)c1,-7%,7%,1,12%,-5%
CCOC(=O)N1CCc2c(sc3c2c(=O)n(-c2ccc(Cl)cc2)c(=O)n3CC(C)C)C1,.,.,.,.,-7%
O=C(NC(=S)Nc1nc(-c2ccc(Cl)cc2)cs1)c1cccs1,-5%,11µM*,-4,2%,?
Cc1ccc(NC(=O)C(Cc2ccccc2)n2cccc2)c(C)c1 (stereo not drawn),.,.,.,.,-1%
CC1CCN(S(=O)(=O)c2cc([N+](=O)[O-])ccc2Cl)CC1,-5%,-4%,-5,7.9µM*,-10%
Cn1c(CCN2CCOCC2)nc2cc(NC(=O)COc3ccccc3)ccc21,-11%,-8%,3,-2%,-7%
Cn1c(-c2ccc(C=O)s2)nc2c3ccccc3c3ccccc3c21,?,27µM*,21,1%,1%
COc1ccccc1C(=O)N1CCN(c2cccc(Cl)c2)CC1,-5%,24µM*,10,-11%,-18%
O=c1ccc(N=Nc2ccccc2)ccc1O,-6%,-20%,28,-4%,-4%
COc1ccc2nc(SCC(=O)NC3CCCCC3C)[nH]c2c1 (stereo not drawn),-12%,2%,0,8.9µM*,-1%
NC(=O)C1CC2(NC(=O)NC2=O)c2cc(F)ccc2O1 (stereo not drawn),.,.,.,.,12%
O=C(CN(CC(=O)N1CCOCC1)S(=O)(=O)c1ccc(Br)s1)N1CCOCC1,-1%,24µM*,.,1%,-22%
CCOc1ccccc1-n1c(=S)sc2c(=O)n(-c3ccc(F)cc3)c(SCC(=O)O)nc21,-7%,44%,-71*,-2%,1%
O=C(Cn1nc(-c2cccs2)ccc1=O)Nc1ccc(Br)cc1,-11%,-11%,-20,6%,-1%
COc1ccc(C(=O)COC(=O)CN2C(=O)C3C4CCC(C4)C3C2=O)cc1 (stereo not drawn),1%,24µM*,11,-15%,-20%

# Screening data (PubChem BioAssay)
